Values joined by “and” are separate entries in the source; they are usually repeats but may differ in a detail not shown here. Equal entries are not always repeated. A structure can be active in one record and inactive in another. Active and inactive are the calls of the source. How the source made its calls: active means hit-call score of the fitted dose curve at least 0.9, where 1 is the maximum; inactive means score below 0.9.

The nature of the assay: CCTE_Shafer_MEA_dev_per_network_spike_spike_percent: CCTE's Neural Network Formation Assay for Percent of Spikes in a Network Spike, Shafer Lab (AID 2284054). The protocol: CCTE_Shafer_MEA_dev assay is conducted using Axion Biosystems 48 well microelectrode array (MEA) plates and Maestro recording system. Each well of the MEA plate contains a grid of 16 microelectrodes embedded in the culture surface. Electrically active cells, such as neurons, can be cultured over the electrodes, and electrical activity in these cells can be recorded extracellularly. The spontaneous firing of neurons is captured from each electrode on a microsecond timescale providing both temporally and spatially precise data. […] The CCTE_Shafer_MEA_dev assay uses primary cultures of rat cortical neurons. Recordings are made on days post-plating 5, 7, 9 and 12. As these cultures mature over time, neural networks develop functional activity and form cohesive networks in which electrical activity can be highly coordinated. CCTE_Shafer_MEA_dev_per_network_spike_spike_percent is 1 of 19 assay components of the CCTE_Shafer_MEA_dev assay. It measures the percent of spikes (action potential firings) in a network spike (temporally-clustered group of spikes across multiple electrodes) as the number of spikes that occur within a 0.05 s time window at the peak of a network spike divided by the total number of spikes during a recording in a microelectrode array (MEA) using Axion Biosystems Maestro 768 channel amplifier with the AxIS adaptive spike detector. To collapse across multiple recordings made on days post-plating 5, 7, 9 and 12, the trapezoidal area-under-the-curve of the component is calculated.Data from the assay component CCTE_Shafer_MEA_dev_per_network_spike_spike_percent was analyzed into 1 assay endpoint. This assay endpoint, CCTE_Shafer_MEA_dev_per_network_spike_spike_percent, was analyzed in the negative analysis fitting direction relative to DMSO as the negative control and baseline of activity. Using a type of functional reporter, gain or loss-of-signal activity can be used to understand electrical activity.
On the day prior to culture, each well was coated thoroughly with 150 uL of 0.05% polyethyleneimine (PEI, Sigma Cat P3143) in 50 mM HEPES (Sigma Cat H7523) at a pH of 8. The plate was incubated at 37C for one hour. PEI was rinsed out with 500 uL of sterile water three times. Plates were stored at 4C until the day of culture. This culture was plated at a seeding density of 1.5 x 10^5 cells/well on a 48-well MEA plate, prepared as described above. Cells were administered via a 25 uL media/laminin ([…]; Sigma Cat L2020-1MG) drop directly onto the microelectrode array, as adding the cells with the laminin results in better attachment than pre-coating with laminin. After 2 hours, an additional 475 uL of cortical media was added and the cells returned to the incubator. Exposure starts at day 0 of plating and is continued over twelve days of network development until the experiment is terminated. Cells are fed with fresh medium on DIV 5 and 9, following the recordings on those days. The entire volume of media in the well is exchanged and any vehicle or compound treatment is renewed. Complete details are found in OP-NHEERL/ISTD/SBB/TJS/2015-03-r0 (available on request, email shafer.tim@epa.gov). Measurement of the electrical activity is non-invasive, and recordings can be made from the same plate over multiple different days of the culture. In cortical neurons, this allows for the measurement of extracellular action potentials over the period during which networks form in the MEA plate.
One may read the AC50 as the midpoint of the concentration-response curve, whichever way the signal moves. As to `COC(=O)N(C(=O)N1CO[C@@]2(C(=O)OC)Cc3cc(Cl)ccc3C2=N1)c1ccc(OC(F)(F)F)cc1`, the AC50 is 15 µM (active).
As for `CS(=O)(=O)c1cc(C(F)(F)F)ccc1C(=O)c1cnoc1C1CC1`, the compound was called inactive.
Take `C=C(C)CN(CC)c1c([N+](=O)[O-])cc(C(F)(F)F)cc1[N+](=O)[O-]`: the AC50 is 23.2 µM (active).
Consider `COP(=S)(OC)Oc1ccc([N+](=O)[O-])c(C)c1`, for which the call was inactive.
For the compound `Cc1c(COC(=O)[C@@H]2[C@H](/C=C(\Cl)C(F)(F)F)C2(C)C)cccc1-c1ccccc1`, the AC50 was 440 nM (active) and 649 nM (active).
For the compound `CCSC(=O)N1CCCCCC1`, the result was inactive.
The same measure, in the same setting: the entry for `CCNC(=O)NC(=O)C(C#N)=NOC` is “inactive”.
For `CNC(=O)Oc1cccc2ccccc12`, the AC50 is 15 µM (active) and 5.05 µM (active).
The same measure, in the same setting: the figure for `CC1(C)C(C(=O)OC(C#N)c2cccc(Oc3ccccc3)c2)C1(C)C` (configuration not stated) is 4.54 µM (active).
Take `CC(C)=CC1C(C(=O)OCc2coc(Cc3ccccc3)c2)C1(C)C` (configuration not stated): the compound was classed as inactive.
The same measure, in the same setting: the entry for `CCOC(=O)C(C)OC(=O)c1cc(Oc2ccc(C(F)(F)F)cc2Cl)ccc1[N+](=O)[O-]` (configuration not stated) is “inactive”; for `N#CN=C1SCCN1Cc1ccc(Cl)nc1` it is “inactive”.
Take `O=C1C2CC=CCC2C(=O)N1SC(Cl)(Cl)Cl` (configuration not stated): the AC50 is 15.6 µM (active) and the compound was called inactive.
As for `COP(=S)(OC)SCn1nnc2ccccc2c1=O`, the AC50 was 4.18 µM (active).
Regarding `CC1(C)C(C=C(Cl)Cl)C1C(=O)OC(C#N)c1cccc(Oc2ccccc2)c1` (configuration not stated), the AC50 is 8.41 µM (active) and the outcome was inactive.
The matching figures for `CCOP(=O)(OCC)Oc1nc(Cl)c(Cl)cc1Cl`: 7.07 µM (active) and “inactive”.
For the compound `O=C(Nc1ccccc1-c1ccc(Cl)cc1)c1cccnc1Cl`, the outcome was inactive.
For the compound `CS(=O)(=O)c1ccc(C(=O)C2C(=O)CCCC2=O)c([N+](=O)[O-])c1`, the outcome was inactive.
As for `CC(C)(C)C(=O)C(Oc1ccc(Cl)cc1)n1cncn1` (configuration not stated), the concentration at half-maximal activity (AC50) is 45.9 µM (active).
Regarding `COP(=O)(OC)O/C(C)=C/C(=O)N(C)C`, the compound was classed as inactive.
Regarding `CCN(CC)c1nc(C)cc(OP(=S)(OC)OC)n1`, the AC50 was 28 µM (active).
As to `CN/C(=N\[N+](=O)[O-])NCc1cnc(Cl)s1`, the result was inactive.
On to `CCCN(CC)CC1COC2(CCC(C(C)(C)C)CC2)O1` (configuration not stated), for which the AC50 was 0.266 µM (active).
As to `CO/N=C(/C1=NOCCO1)c1ccccc1Oc1ncnc(Oc2ccccc2Cl)c1F`, the AC50 is 1.52 µM (active) and 801 nM (active).

These data come from PubChem BioAssay (EPA / NIEHS).
